Data reported in PubChem BioAssay AID1117319 (Southern Research Institute, 2015).
Where “and” joins values, the source holds several entries; their conditions need not be identical. Equal values may be shown once. Among all 260,000 compounds or so, about 1,500 (0.58%) were called active. Another 5% or so got no clear call; they are omitted.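 The calls were made as follows: active = inhibition above a set limit at one or more doses, reproduced on every date tested; inconclusive = results disagree between test dates, or hit never tested in dose response; inactive = the rest.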 The list is a sample of the results. Potency and affinity values are given separately.

Each compound was assayed against Virion infectivity factor (Human immunodeficiency virus type 1 group M subtype B (isolate BH10)) + Virion infectivity factor (Human immunodeficiency virus type 1 group M subtype B (isolate BRU/LAI)) + Virion infectivity factor (Human immunodeficiency virus type 1 group M subtype B (isolate PCV12)) + Virion infectivity factor (Human immunodeficiency virus type 1 group M subtype B (isolate HXB2)) + DNA dC->dU-editing enzyme APOBEC-3G (Homo sapiens) (UniProt P69720+P69721+P69722+P69723+Q9HC16) (assay: HIV-1 Vif–A3G interaction blockers – biochemical, TR-FRET, GST-Vif 1-94, biotin-A3G peptide, dose response retest, primary screen (AID 1117319;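 also: Vif residues 1-94 fused to GST binding biotinylated APOBEC3G peptide 110-148; 0% = full assay without inhibitor and 100% = GST in place of GST-Vif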)). Settings: TR-FRET GST-Vif / biotin-A3G peptide binding; hits give high values.

inhibition, inactive:
COc1cc(C2CC(=O)c3c(O)cc(O)cc3O2)ccc1O (stereo not given) 9.19%
COc1ccc([C@H]2CC(=O)c3c(O)cc(O)cc3O2)cc1O 9.99%
O=[N+]([O-])c1cc2c(c(CSc3ncccn3)c1)OCOC2 1.34%
Cc1nnc(SCc2cc([N+](=O)[O-])cc3c2OCOC3)n(N)c1=O 20.5%
COc1ccc(CCNC(=O)COc2coc(CN3c4ccccc4CC3C)cc2=O)cc1OC (stereo not given) 3.96%
CCOC(=O)c1oc2ccc(/C=N/O)c(Cl)c2c1C -0.46%
CC1CN(C(=O)COC(=O)c2cnc(Cl)c(Cl)c2)CC(C)O1 (stereo not given) -12.2%
Nc1ncnc2c1ncn2[C@@H]1O[C@H](CNC(=O)[C@@H]2C[C@H](F)CN2)[C@@H](O)[C@H]1O -0.68%
COc1cccc(CNc2ccc(F)c([N+](=O)[O-])c2)c1O -12%
CCCCn1c(=NC(=O)c2ccc3c(c2)OCO3)c(C#N)cc2c(=O)n3cccc(C)c3nc21 6.53%
COCCCn1c(=NC(=O)c2ccncc2)c(C#N)cc2c(=O)n3cccc(C)c3nc21 3.9% and 7.65%
O=C(c1cccc(S(=O)(=O)N2CCc3ccccc32)c1)N1CCN(c2ccccn2)CC1 -7.91%
Cc1cnc(C(=O)OCC(=O)Nc2cc(-c3cc(C)c(C)cc3C)nn2-c2ccccc2)cn1 3.14%
S=c1[nH]nc(-c2cc(-c3ccco3)[nH]n2)n1-c1ccccc1 4.55%
COc1ccccc1-n1c(-c2cc(-c3ccc(F)cc3)n[nH]2)n[nH]c1=S 0.73%
S=c1[nH]nc(-c2cc(-c3ccco3)[nH]n2)n1-c1cccc2ccccc12 16.8%
COc1ccccc1-n1c(-c2ccco2)n[nH]c1=S -2.63%
Cc1cc2c(cc1C)NC1=C(N2)OC(c2cccc(O)c2)C1=O (stereo not given) 5.24%
NS(=O)(=O)c1ccc(CCNC(=O)CSc2ccsc2[N+](=O)[O-])cc1 4.39%
CC(=O)N1CCN(C(=O)CCNC(=O)c2ccc(Br)cc2)CC1 0.92%
CCN1CCN(c2nc3ccccn3c(=O)c2/C=C(\C#N)S(=O)(=O)c2ccccc2)CC1 -0.55%
COC(=O)c1ccc(C(=O)NN)cc1 -8.26%
Cc1cccc(NC(=O)Cc2ccc(F)cc2)c1 -2.86%
Cc1ccc(NC(=O)CCc2nc(-c3cccs3)no2)c(Br)c1 0.83%
C(=C\c1ccc2ccccc2n1)/c1ccccc1 10.9%
Fc1ccccc1/C=C/c1ccc2ccccc2n1 1.57%
CN(C)c1c2ccccc2nc2c(F)c(F)c(F)c(F)c12 -2.85%
Cc1c(N(C)C)nc2ccccc2c1N -3.71%
CNC(=O)COc1coc(CN2CCN(c3cccc(Cl)c3)CC2)cc1=O 6.04%
CCOC(=O)N/N=C(/c1ccccc1)C1CCCCC1 -4.75%
CCOc1ccccc1OCC(=O)NC1CCCCC1 -0.58%
CCN(C(=O)COC(=O)/C=C/c1cnc2ccccc2n1)c1ccccc1 -2.53%
CCOCC(=O)OCC(=O)Nc1cc(OC)c([N+](=O)[O-])cc1C 7.7%
COc1cccc(-c2nnc(SCC(=O)Nc3cc(C)ccc3OC)n2N)c1 3.89%
CCn1cc[n+](C)c1P(c1ccccc1)c1ccccc1 3.82%
COCCCn1c(=O)c2sccc2n2c(CCCC(=O)NCc3ccccc3OC)nnc12 -3.09%
Cc1ccc([N+](=O)[O-])cc1S(=O)(=O)Nc1cccc(S(=O)(=O)NC2=NCCC2)c1 3.32%
O=[N+]([O-])c1ccc(Cl)c(S(=O)(=O)NC2=NCCC2)c1 -7.04%
CC1(C)CC(=O)C=C(c2n[nH]nc2-c2ccc(F)c(F)c2)C1 -13.9%
CCOC(=O)c1cc(-c2ccc(OC)cc2OC)nn1-c1ccc(C(=O)O)cc1 4.72%
CC(C)N1CCc2c(sc(NC(=O)c3ccc(S(=O)(=O)N4CCOCC4)cc3)c2C(N)=O)C1 -2.18%
CN1CCc2c(sc(NC(=O)c3ccc(S(=O)(=O)N4CCOCC4)cc3)c2C(N)=O)C1 18.7%
Cc1c(C(=O)N(C)Cc2nc3ccccc3c(=O)[nH]2)oc2ccccc12 -2.36%
O=C1C=C(Nc2ccc(Cl)cc2Cl)CC(c2ccco2)C1 (stereo not given) 2.86%
Cc1ccc(NC2=CC(=O)CC(c3ccco3)C2)c(N)c1 (stereo not given) 23.3%
O=C1C=C(NCc2ccc(Cl)cc2)CC(c2ccco2)C1 (stereo not given) 32.3%
Cc1ccc(C2CC(=O)C=C(NCC(C)C)C2)cc1 (stereo not given) 3.68%
Cc1ccnc(NC(=O)c2ccc3c(c2)OCO3)c1 4.65%
Cc1cc(C)c2c(c1)/C(=N\N=c1\sc3ccccc3n1C)C(=O)N2 0.52%
Cc1cccc2c1NC(=O)C2=O 32.4%
COc1ccc(OC)c(NC(=O)CCN2CCN(C)CC2)c1 2.28%
COc1ccc(OC)c(NC(=O)CCN2CCCCC2)c1 -3.02%
N#Cc1cccc(NC(=O)CSc2nnc(-c3n[nH]c4ccccc34)o2)c1 -4.45%
Cc1cc(C(=O)COC(=O)c2ccccc2O)c(C)n1CC1CCCO1 (stereo not given) -14.1%
Cc1cc(C(=O)COC(=O)c2ccccc2Br)c(C)n1CC1CCCO1 (stereo not given) 30.3%
CCn1c(C)cc(C(=O)CN2C(=O)c3ccccc3S2(=O)=O)c1C 6.44%
CCCn1c(C)cc(C(=O)CN2C(=O)c3ccccc3S2(=O)=O)c1C 0.72%
Cc1cccc(-n2nnnc2SCC(=O)c2cc(C)n(CC3CCCO3)c2C)c1 (stereo not given) 22.8%
Cc1ccc(-n2nnnc2SCC(=O)c2cc(C)n(CC3CCCO3)c2C)cc1 (stereo not given) -3.58%
COc1ccc(OCC(=O)Nc2ccc(OC)c(S(=O)(=O)N3CCCCC3)c2)cc1 -0.4%
N#CC1=C(S)N=C(N)C(c2nc(-c3ccccc3)cs2)C12CCCCC2 (stereo not given) 13.7%
CCOC(=O)c1ccc(NC(=O)CSc2nnc(Cn3c(=O)sc4ccccc43)n2C)cc1 -11.7%
O=C(CN(C(=O)CNS(=O)(=O)c1ccc(F)cc1)C1CCCC1)NCc1ccco1 -8.82%
COC(=O)Cn1cnc2c(nnn2-c2ccc(OC)cc2)c1=O -8.1%
O=C(/C=N/O)NCc1cccnc1 -3.6%
O=C(N=C1SC2CS(=O)(=O)CC2N1c1ccc(Br)cc1)C1CCCO1 (stereo not given) 2.67%
NC(=O)CN1C(=O)/C(=c2\sc3nc(=O)c(Cc4ccccc4)nn3c2=O)c2ccccc21 -13.2%
COC(=O)c1cc(Br)c(=O)n(CC(C)C)c1 4.6%
CC(C)c1cc(C(=O)OCC(=O)NC2CC2)c(O)c(C(C)C)c1 1.52%
Nc1cc(C(=O)O)ccc1N1CCCCCC1 8.01%
COC(=O)c1ccc(N2CCCCC2)c(N)c1 24.1%
NC(=O)c1cc(N)ccc1N1CCCCC1 -6.02%
CC1CCCCN1c1ccc(N)cc1C(N)=O (stereo not given) 0.06%
Cc1cccc(NC(=O)C2SC(=Nc3c(C)cccc3C)C(C(=O)N3CCOCC3)=C2N)c1 (stereo not given) 13.6%
N#Cc1ccccc1CN1C(=O)NC(Cc2c[nH]c3ccccc23)C1=O (stereo not given) -3.01%
COc1ccc(C(=O)N/N=C/c2ccc(SC)cc2)cc1 -0.44%
COc1ccc(/C=N/NC(=O)c2ccc3c(c2)OCO3)cc1 -0.02%
CSCCC(NC(=O)c1ccccc1)C(=O)N/N=C(\C)c1ccccc1 (stereo not given) -5.06%
Cc1ccc(NS(=O)(=O)c2cc(N)ccc2Cl)c(C)c1 28.9%
Cc1ccc(Nc2ccc(C(=O)O)cc2N)cc1 15%
Nc1cc(C(=O)O)ccc1Nc1ccccc1 13%
Nc1cccc(Nc2ccccc2)c1 1.33%
Cc1ccc(-n2cc(-c3ccccc3)c3c(NN4CCOCC4)ncnc32)cc1 21%
COc1cc2nc(N(CCN(C)C)C(=O)c3ccc4ccccc4c3)sc2cc1OC -3.84%
O=C1COc2ccc(C(=O)COC(=O)Cc3ccc(F)cc3)cc2N1 -9.09%
Nc1c(C(=O)OCC(=O)Nc2ccc(Cl)cc2[N+](=O)[O-])[nH]c(=O)[nH]c1=O -3.88%
CCc1cc2cc(C)ccc2nc1SCC(=O)N1CCN(C(=O)c2ccco2)CC1 3.37%
CCc1cc2cccc(C)c2nc1SCC(=O)N1CCN(C(=O)c2ccco2)CC1 5.89% and -1.51%
Cc1cccc(N2CCN(C(=O)c3ccccc3NC(=O)C3=CSCCO3)CC2C)c1 (stereo not given) 0.87%
Cc1cc(=O)[nH]c2c3ccccc3nn12 -4.45%
CCOc1ccc(C2C(C(=O)OC)=C(C)N=C3SCCC(=O)N32)cc1OCC (stereo not given) -1.89%
CC(C)C(NCc1c(Cl)cccc1Cl)C(=O)O (stereo not given) -1.01%
COn1c(-c2ccccc2)nc2c1CCc1c-2no[n+]1[O-] 3.61%
c1ccc(COn2c(-c3ccccc3)nc3c2CCc2nonc2-3)cc1 -7.03%
Cc1c(C(=O)O)oc2c1C(=O)CC(C)(C)C2 -2.53%
